Screening results as filed in PubChem.
HT1080-NT tox: kills 2HG-producing HT-1080-NT fibrosarcoma cells; Potency, µM (doses to about 46.1 µM), for the others: at the highest dose activity, negative = less viability, hits mostly cytotoxic; 360,000 tested, 1.6% active; HT-1080-NT fibrosarcoma viability, CellTiter-Glo ATP luminescence, 48 h;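 note: NT is the 2HG producing partner of a matched IDH1 knockdown line; potency is the fitted concentration of half-maximal effect; 0% = DMSO-treated cells and -100% = media-only wells without cells; nearly all actives have a fitted effect of over 55% in size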
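750 cells/well, RPMI + 5% FBS; 2 h settle, compound pin-transfer, 48 h at 37 degrees C. CellTiter-Glo 10 min RT, luminescence. Normalized to DMSO and media-only wells.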
ELG1 repair inh: ELG1-dependent DNA repair inhibition | HEK293T ELG1-luciferase reporter, luminescence, 16 h; DNA damage induced by 5-fluorouridine | Potency, µM (doses to about 46.1 µM), for inactives: at the highest dose activity change, negative = inhibition, usual class: inhibitors | 330,000 tested, 2.3% active | AID 504467; note: potency is the fitted concentration of half-maximal effect; nearly all actives have a fitted effect of over 55% in size
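HEK293T cells expressing luciferase-tagged ELG1 (2,000/well) received 5-Fluorouridine plus compound or DMSO for 16 hr at 37 °C. Luciferase was read by ONE-Glo luminescence after 30 min at room temperature.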
DT40 TDP1 no CPT: qHTS for Inhibitors of human tyrosyl-DNA phosphodiesterase 1 (TDP1): qHTS in cells in absence of CPT; DT40 Tdp1-/- hTDP1 cells, no CPT, ATP luminescence, 48 h; AID 686978, 2013; Potency, µM (top dose mostly 46.2 µM), for the others: top-dose activity change, negative = growth inhibition, hits mostly inhibitors; 420,000 tested, 15% active; note: potency is the fitted concentration of half-maximal effect; nearly all actives have a fitted effect of over 55% in size
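Chicken DT40 Tdp1-/- cells complemented with human TDP1, screened without camptothecin (DMSO vehicle only), 400 cells/well. Compounds pin-transferred, cells incubated at 37 °C for at least 48 hr. Growth read as ATP-dependent luminescence (CellTiter-Glo, 30 min at RT).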
DT40 TDP1 CPT: DT40-hTDP1 cell growth loss with CPT; chicken DT40 Tdp1-/-;hTDP1 cells + 20 nM CPT, ATP luminescence, 48 h; Potency, µM (doses to about 46.2 µM), without a hit: top-dose activity change, negative = growth inhibition, usual class: inhibitors; 420,000 tested, 12% active; AID 686979; note: potency is the fitted concentration of half-maximal effect; nearly all actives have a fitted effect of over 55% in size
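Cell growth measured by CellTiter-Glo luminescence after a minimum 48 h, 37 C compound exposure with 20 nM CPT in Tdp1-knockout DT40 cells stably expressing hTDP1, seeded 400/well; qHTS titration format.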
HT1080 IDH1KD tx: kills HT-1080 cells with IDH1 knockdown | HT-1080 IDH1 knockdown viability, ATP luminescence, 48 h | Potency, µM (titrated, usually from 46.1 µM), for inactives: at the top dose activity, negative = toxicity, actives largely listed as cytotoxic | 360,000 tested, 2% active | AID 686971;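 note: potency is the fitted concentration of half-maximal effect; 0% = DMSO wells and -100% = cell-free medium wells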
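Cytotoxicity counter-line: IDH1KD HT-1080, 48 h, CellTiter-Glo. Curves classed by r2, magnitude and activity.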
IL1B secr inh: inflammasome signaling inhibition, IL-1 beta readout. THP-1 LPS/ATP IL-1B secretion, AlphaLISA, 16 h; active compounds read low. 360,000 tested, 4.7% active. activity change, % at 57.5 µM; in the data active = activity change below about -50%; inconclusive = mostly about -30% to -49%
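THP-1 cells pretreated 1 hr with compounds (up to 57.5 uM final), then stimulated with LPS (250 ng/mL final) plus ATP (1.25 mM final); secreted IL-1B measured by AlphaLISA after 16 hr, decreased signal indicating inhibition.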
* marks the source's active call; other numbers are inactive results; i = inactive; ? = inconclusive; . = no result shown; [ ] = dose if it differs, or a comment. Hits are enriched below; roughly 19% of the tested compounds scored in any of these assays. Unless noted, calls come from the whole dose curve; as a rule, active = well fitted curve in the direction sought with a large enough effect; inconclusive = small, poorly fitted or top-dose-only effect, or another doubt; inactive = no such curve, though single readings can be large; an effect the other way counts as inactive or inconclusive. Unless noted, % is set by controls: 0 for no effect and ±100 for the full control effect.

SMILES	HT1080-NT tox	ELG1 repair inh	DT40 TDP1 no CPT	DT40 TDP1 CPT	HT1080 IDH1KD tx	IL1B secr inh
CC(OC(=O)c1cc(Br)ccc1O)C(=O)Nc1ccc(S(=O)(=O)N2CCCC2)cc1 (stereo not given)	?	-21%	16µM*	?	?	?
CCCCNC(=O)CN1CCN(Cc2ccc3cc(OC)ccc3c2)CC1	-5%	-12%	18µM*	?	-13%	0
Cc1ccc(NC(=O)c2ccc3c(c2)OCCO3)cc1S(=O)(=O)Nc1cccc(Cl)c1	-6%	?	21µM*	16µM*	-11%	-57*
CCN(CC)S(=O)(=O)c1ccc(OCC(=O)NCc2ccco2)cc1	5%	15%	-19%	?	2%	-1
C=CCOc1nc2c(c(=O)n(C)c(=O)n2C)n1Cc1ccc(Cl)cc1	3%	?	15µM*	16µM*	18%	-12
O=C(NCc1nnnn1-c1ccc(F)cc1)c1ccc2c(c1)OCO2	-4%	.	-28%	-28%	-3%	0
O=C(Nc1nnc(-c2cccs2)s1)C1CC1	-13%	?	-1%	18%	3%	14
CCN(CC(=O)Nc1ccc(OC)cc1)C(=O)CSCC(=O)Nc1ccc(C)cc1	-3%	0%	3%	5%	1%	13
CN1CCN(c2ncc3nc(-c4ccccc4)c(=O)n(CCC#N)c3n2)CC1	.	.	16µM*	?	.	.
Cn1c(O)c(/C=C2\C=Nc3ccccc32)sc1=Nc1ccc(C(=O)O)cc1	0%	-7%	12%	0%	8%	61
O=C(NCc1ccccc1Cl)c1c2c(nc3ccccc13)C(=O)N(C1CCCCC1)C2	.	.	?	18µM*	.	.
CCC(CO)Oc1cc(NCc2ccc(O)cc2)c2ncn(C(C)C)c2c1 (stereo not given)	-7%	?	-15%	?	-6%	-11
Cc1nn(C)cc1S(=O)(=O)N1CCN(c2ccccc2F)CC1	-5%	-12%	-22%	-19%	-1%	i
COc1ccc(N2CCN(C(=O)CC34CC5CC(CC(C5)C3)C4)CC2)c([N+](=O)[O-])c1	10%	?	16µM*	21µM*	9%	12
Cc1ccc(N(CC(=O)NCCSCc2ccco2)S(=O)(=O)c2ccc(F)cc2)cc1	-5%	10%	23µM*	26µM*	-3%	-23
O=C(CSc1nc2c(c(=O)[nH]1)CCCC2)Nc1cccc(O)c1	.	.	?	-25%	.	.
CC(=O)N[C@@H](Cc1c[nH]c2ccccc12)C(=O)NC1CC1	10%	-1%	11%	-6%	8%	13
CC(=O)Nc1ccc(S(=O)(=O)N2CCN(CCc3ccccc3)CC2)cc1	-15%	-29%	6%	-5%	-5%	-28
COc1ccc(NC(=O)CN2C(=O)COc3ccc(S(=O)(=O)N4CCCCC4)cc32)c(OC)c1	19%	-8%	?	15µM*	5%	-54*
Cc1csc(NC(=O)c2cc(C)oc2C)n1	0%	?	-27%	-8%	-15%	-23
CC(C)(C)C(=O)NCCc1nc2ccccc2n1CCCCOc1ccccc1	.	.	16µM*	?	.	.
CCOC(=O)c1ccc(NC(=O)Cc2coc3cc(C)cc(C)c23)cc1	.	.	18µM*	?	.	.
Cn1c(=O)c2ncn(C)c2n(C)c1=O	1%	.	-20%	23%	14%	30
Nc1nc(Sc2ccc([N+](=O)[O-])c3nonc23)c2[nH]cnc2n1	4.6µM*	.	3.3µM*	1.8µM*	1.8µM*	-119*
COC(=O)c1sc2ccccc2c1-n1cccc1C(=O)C(=O)Nc1ccc(OC)cc1	-23%	13µM*	?	?	-10%[9.24 µM]	22
SMILES	HT1080-NT tox	ELG1 repair inh	DT40 TDP1 no CPT	DT40 TDP1 CPT	HT1080 IDH1KD tx	IL1B secr inh
Nc1ccn(CCCN2CCN(C(=O)C3CC3)CC2)c(=O)n1	5%	.	0%	-2%	18%	6
CCOC(=O)C(CC)/C(C)=N\NC(=O)c1ccccc1O (stereo not given)	?	18%	23µM*	16µM*	16µM*	36
C[C@H](CO)N1C[C@H](C)[C@H](CN(C)S(=O)(=O)c2cccc(C#N)c2)OCc2cnnn2CCCC1=O	4%	.	-22%	-10%	9%	-15
CCC1CN(C(=O)N2CCC(C(=O)NCCCc3ccccc3)CC2)c2cc(C)ccc2O1 (stereo not given)	.	.	13µM*	?	.	.
Cc1cc(NC(=O)CSc2nnc(-c3ccccc3)o2)no1	-9%	?	23µM*	?	-18%	-11
CCOC(=O)c1c(C)nc2sc3c(c2c1-c1ccc(OC)cc1)NC(c1ccccc1)NC3=O (stereo not given)	-17%	16µM*	18µM*	?	-2%	81
CCCCNC(=S)N(CCN(CC)CC)Cc1cc2cc3c(cc2[nH]c1=O)OCCO3	-9%	?	?	26µM*	-10%	?
COc1ccc(-c2n[nH]c(C)c2-c2cscn2)c(O)c1	2%	-5%	22%	-6%	-2%	-7
COc1ccc(C(CCN2CCCC(C)C2)c2c(OC)cc(OC)c3c(-c4ccccc4)cc(=O)oc23)cc1 (stereo not given)	?	-10%	2.9µM*	3.3µM*	?	-26
Cc1ccccc1OCC(=O)NCC(c1ccc(Cl)cc1)N1CCOCC1 (stereo not given)	.	.	16µM*	21µM*	.	.
CN(Cc1nc(-c2cccnc2)no1)S(=O)(=O)c1ccc(Br)cc1	-4%	?	?	?	-2%	-3
O=C(Cn1ccc([N+](=O)[O-])n1)Nc1ccccn1	0%	-5%	7%	1%	11%	-7
O=C(Cn1c(NCCO)nc2ccccc21)N1CCN(Cc2ccccc2)CC1	-10%	-4%	-18%	3%	3%	-15
CC1(C)SC(C)(C)N(C=O)C1C(=O)O (stereo not given)	8%	.	3%	-5%	21%	-10
COc1cc2ccccc2cc1C(=O)Nc1nccs1	-18%	?	?	15µM*	-15%	-1
COC(=O)[C@@]12C[C@@H](CC(=O)NCCCCc3ccccc3)C(=O)N(Cc3ccco3)C1=CCC(C)(C)C2	-2%	.	?	16µM*	?	?
O=c1c(-c2cc(F)cc(F)c2)nc2cnc(Oc3ccccc3)nc2n1C1CC1	.	.	?	-16%	.	.
CCN1C[C@@H]2[C@@H]3C(=O)N(C)C(=O)[C@@H]3[C@](C)(C(=O)OC)N2C1=NC	18%	24%	1%	8%	3%	-2
Cc1sc2ncnc(N3CCC(C(=O)NNC(=O)c4ccc(Cl)cc4)CC3)c2c1C	-9%	?	15µM*	16µM*	-6%	-81*
